This is one part of a sample in which the strongest signals are shown more often than they occur.
Assays:
Assay in all cases: glycan array binding signal (z-score within array); higher = stronger binding
Details in all cases: glycan notation: IUPAC condensed, linker removed
[1] = biological target: Fuc(a1-2)Gal(b1-4)GlcNAc(b1-6)GalNAc
In short: (§1)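 Negative Z-scores can be read as non-binding. The Z-score is calculated within each array and then averaged across arrays of one protein sequence at different concentrations or buffers and across linkers. Arrays, 3228 in all, were curated from the Consortium for Functional Glycomics database and kept only where the protein sequence was available.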

[2] = biological target: Fuc(a1-2)Gal(b1-4)[Fuc(a1-3)]GlcNAc(b1-2)[Fuc(a1-2)Gal(b1-4)[Fuc(a1-3)]GlcNAc(b1-4)]Man(a1-3)[Fuc(a1-2)Gal(b1-4)[Fuc(a1-3)]GlcNAc(b1-2)Man(a1-6)]Man(b1-4)GlcNAc(b1-4)GlcNAc
In short: as §1

[3] = biological target: Fuc(a1-2)[Gal(a1-3)]Gal(b1-4)GlcNAc(b1-3)[Fuc(a1-2)[Gal(a1-3)]Gal(b1-4)GlcNAc(b1-6)]GalNAc
In short: as §1

[4] = biological target: Fuc(a1-2)[Gal(a1-4)]Gal(b1-4)GlcNAc
In short: as §1

[5] = biological target: Fuc(a1-2)[GalNAc(a1-3)]Gal
In short: as §1

[6] = biological target: Fuc(a1-2)[GalNAc(a1-3)]Gal(b1-3)GalNAc(a1-3)[Fuc(a1-2)]Gal(b1-4)GlcNAc
In short: as §1

[7] = biological target: Fuc(a1-2)[GalNAc(a1-3)]Gal(b1-4)GlcNAc(b1-3)Gal(b1-4)GlcNAc
In short: as §1

[8] = biological target: Fuc(a1-2)[GalNAc(a1-4)]Gal(b1-4)GlcNAc
In short: as §1

[9] = biological target: Fuc(a1-2)[GalNAc(b1-3)]Gal
In short: as §1

[10] = biological target: Fuc(a1-3)[Gal(b1-4)]GlcNAc
In short: as §1

[11] = biological target: Fuc(a1-3)[Gal(b1-4)]GlcNAc(b1-3)Gal(b1-3)[Fuc(a1-4)]GlcNAc
In short: as §1

[12] = biological target: Fuc(a1-3)[GalNAc(b1-4)]GlcNAc
In short: as §1

Gal(b1-3)GalNAc(b1-3)Gal = biological target: Gal(b1-3)GalNAc(b1-3)Gal
In short: as §1

[13] = biological target: Gal(b1-3)[Fuc(a1-4)]GlcNAc
In short: as §1

[14] = biological target: Gal(b1-3)[Fuc(a1-4)]GlcNAc(b1-2)Man
In short: as §1

[15] = biological target: Gal(b1-4)GlcNAc(b1-2)[Gal(b1-4)GlcNAc(b1-6)]Man(a1-6)[GlcNAc(b1-4)][Gal(b1-4)GlcNAc(b1-2)Man(a1-3)]Man(b1-4)GlcNAc(b1-4)GlcNAc
In short: as §1

[16] = biological target: Gal(b1-4)GlcNAc(b1-3)Gal(b1-4)GlcNAc(b1-2)Man(a1-3)[Gal(b1-4)GlcNAc(b1-3)Gal(b1-4)GlcNAc(b1-2)Man(a1-6)]Man(b1-4)GlcNAc(b1-4)GlcNAc
In short: as §1

[17] = biological target: Gal(b1-4)GlcNAc(b1-3)Gal(b1-4)GlcNAc(b1-3)Gal(b1-4)GlcNAc(b1-2)Man(a1-3)[Gal(b1-4)GlcNAc(b1-3)Gal(b1-4)GlcNAc(b1-3)Gal(b1-4)GlcNAc(b1-2)Man(a1-6)]Man(b1-4)GlcNAc(b1-4)GlcNAc
In short: as §1

[18] = biological target: Gal(b1-4)GlcNAc(b1-3)Gal(b1-4)GlcNAc(b1-3)Gal(b1-4)GlcNAc(b1-2)[Gal(b1-4)GlcNAc(b1-3)Gal(b1-4)GlcNAc(b1-3)Gal(b1-4)GlcNAc(b1-6)]Man(a1-6)[Gal(b1-4)GlcNAc(b1-3)Gal(b1-4)GlcNAc(b1-3)Gal(b1-4)GlcNAc(b1-2)Man(a1-3)]Man(b1-4)GlcNAc(b1-4)[Fuc(a1-6)]GlcNAc
In short: as §1

[19] = biological target: Gal(b1-4)GlcNAc(b1-6)GalNAc
In short: as §1

Gal3S(b1-4)GlcNAc = biological target: Gal3S(b1-4)GlcNAc
In short: as §1

[20] = biological target: GalNAc(b1-3)Gal(a1-4)Gal(b1-4)GlcNAc
In short: as §1

GalNAc(b1-4)GlcNAc = biological target: GalNAc(b1-4)GlcNAc
In short: as §1

[21] = biological target: GalNAc(b1-4)GlcNAc(b1-3)GalNAc(b1-4)GlcNAc
In short: as §1

GalNAc(b1-4)GlcNAc6S = biological target: GalNAc(b1-4)GlcNAc6S
In short: as §1

[22] = biological target: GalNAc3S(b1-4)[Fuc(a1-3)]GlcNAc
In short: as §1

GlcA(b1-3)GlcNAc = biological target: GlcA(b1-3)GlcNAc
In short: as §1

[23] = biological target: GlcNAc(a1-4)Gal(b1-4)GlcNAc
In short: as §1

[24] = biological target: GlcNAc(a1-4)Gal(b1-4)GlcNAc(b1-3)Gal(b1-4)[Fuc(a1-3)]GlcNAc(b1-3)Gal(b1-4)[Fuc(a1-3)]GlcNAc
In short: as §1

[25] = biological target: GlcNAc(b1-3)Gal(b1-4)GlcNAc(b1-3)[GlcNAc(b1-3)Gal(b1-4)GlcNAc(b1-3)]GalNAc
In short: as §1

[26] = biological target: GlcNAc(b1-3)[GlcNAc(b1-6)]GalNAc
In short: as §1

GlcNAc(b1-6)GalNAc = biological target: GlcNAc(b1-6)GalNAc
In short: as §1

[27] = biological target: GlcNAc6S(b1-3)Gal(b1-4)GlcNAc
In short: as §1

[28] = biological target: Neu5Ac(a2-3)Gal(b1-3)GalNAc6S
In short: as §1

[29] = biological target: Neu5Ac(a2-3)Gal(b1-3)GlcNAc(b1-6)GalNAc
In short: as §1

[30] = biological target: Neu5Ac(a2-3)Gal(b1-3)[Neu5Ac(a2-6)]GalNAc
In short: as §1

[31] = biological target: Neu5Ac(a2-3)Gal(b1-4)GlcNAc(b1-6)[Gal(b1-3)]GalNAc
In short: as §1

[32] = biological target: Neu5Ac(a2-3)Gal(b1-4)[Fuc(a1-3)]GlcNAc(b1-2)Man
In short: as §1

[33] = biological target: Neu5Ac(a2-3)Gal(b1-4)[Fuc(a1-3)]GlcNAc(b1-6)[Gal(b1-3)]GalNAc
In short: as §1

[34] = biological target: Neu5Ac(a2-6)Gal(b1-4)GlcNAc(b1-2)Man(a1-6)[Man(a1-3)]Man(b1-4)GlcNAc(b1-4)GlcNAc
In short: as §1

[35] = biological target: Neu5Ac(a2-6)Gal(b1-4)GlcNAc(b1-2)[Neu5Ac(a2-6)Gal(b1-4)GlcNAc(b1-4)]Man(a1-3)[GlcNAc(b1-4)][Neu5Ac(a2-6)Gal(b1-4)GlcNAc(b1-4)Man(a1-6)]Man(b1-4)GlcNAc(b1-4)GlcNAc
In short: as §1

[36] = biological target: Neu5Ac(a2-8)Neu5Ac(a2-3)Gal(b1-4)Glc
In short: as §1

[37] = biological target: Neu5Gc(a2-8)Neu5Gc(a2-6)Gal(b1-4)GlcNAc
In short: as §1

[38] = biological target: Neu5Gc(b2-6)Gal(b1-4)GlcNAc
In short: as §1

B1: DC-ASGPR-short (Homo sapiens) (protein)
chain: MTRTYENFQYLENKVKVQGFKNGPLPLQSLLQRLRSGPCHLLLSLGLGLLLLVIICVVGFQNSKFQRDLVTLRTDFSNFTSNTVAEIQALTSQGSSLEETIASLKAEVEGFKQERQAVHSEMLLRVQQLVQDLKKLTCQVATLNNNASTEGTCCPVNWVEHQDSCYWFSHSGMSWAEAEKYCQLKNAHLVVINSREEQNFVQKYLGSAYTWMGLSDPEGAWKWVDGTDYATGFQNWKPGQPDDWQGHGLGGGEDCAHFHPDGRWNDDVCQRPYHWVCEAGLGQTSQESH
- glycan array binding signal (z-score) [1]: 4.65
- glycan array binding signal (z-score) [2]: -0.192
- glycan array binding signal (z-score) [3]: -0.17
- glycan array binding signal (z-score) [4]: -0.263
- glycan array binding signal (z-score) [5]: 0.967
- glycan array binding signal (z-score) [6]: 1.27
- glycan array binding signal (z-score) [7]: 0.335
- glycan array binding signal (z-score) [8]: 3.1
- glycan array binding signal (z-score) [9]: 4.03
- glycan array binding signal (z-score) [10]: -0.28
- glycan array binding signal (z-score) [11]: -0.284
- glycan array binding signal (z-score) [12]: 3.04
- glycan array binding signal (z-score) (Gal(b1-3)GalNAc(b1-3)Gal): -0.217
- glycan array binding signal (z-score) [13]: -0.264
- glycan array binding signal (z-score) [14]: -0.106
- glycan array binding signal (z-score) [15]: -0.282
- glycan array binding signal (z-score) [16]: -0.244
- glycan array binding signal (z-score) [17]: -0.221
- glycan array binding signal (z-score) [18]: -0.198
- glycan array binding signal (z-score) [19]: 3.52
- glycan array binding signal (z-score) (Gal3S(b1-4)GlcNAc): -0.271
- glycan array binding signal (z-score) [20]: 6.36
- glycan array binding signal (z-score) (GalNAc(b1-4)GlcNAc): 4.38
- glycan array binding signal (z-score) [21]: 4.52
- glycan array binding signal (z-score) (GalNAc(b1-4)GlcNAc6S): 4.1
- glycan array binding signal (z-score) [22]: -0.256
- glycan array binding signal (z-score) (GlcA(b1-3)GlcNAc): -0.28
- glycan array binding signal (z-score) [23]: -0.273
- glycan array binding signal (z-score) [24]: -0.266
- glycan array binding signal (z-score) [25]: -0.295
- glycan array binding signal (z-score) [26]: -0.234
- glycan array binding signal (z-score) (GlcNAc(b1-6)GalNAc): 4.64
- glycan array binding signal (z-score) [27]: -0.27
- glycan array binding signal (z-score) [28]: -0.279
- glycan array binding signal (z-score) [29]: 5.92
- glycan array binding signal (z-score) [30]: -0.224
- glycan array binding signal (z-score) [31]: -0.283
- glycan array binding signal (z-score) [32]: -0.238
- glycan array binding signal (z-score) [33]: -0.285
- glycan array binding signal (z-score) [34]: -0.288
- glycan array binding signal (z-score) [35]: -0.34
- glycan array binding signal (z-score) [36]: -0.277
- glycan array binding signal (z-score) [37]: -0.279
- glycan array binding signal (z-score) [38]: -0.278

— the supplement of paper PMC8728848
